This is part of a sample that, as a whole, favours compounds with a hit. Of some 83,000 tested, about 20% had one in any assay.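 How to read the values: 0–100, growth inhibition (40 = 60% inhibited); 0, no net growth; -100 to 0, cell death (-40 = 40% of starting cells died; -100 = all dead).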 A number with no mark means an inactive call. Calls of active or inactive are those of the source. The calls were made as follows: active = growth percent below 10; inactive = the rest.
Legend:
Test in all cases: NCI-60 one-dose screen, 48 h (100 = growth as untreated, 0 = no growth, -100 = all killed)
Details in all cases: 10 µM unless noted
HCT-15 colon = system: HCT-15 colon
HT29 colon = system: HT29 colon
SNB-75 CNS = system: SNB-75 CNS
SNB-19 CNS = system: SNB-19 CNS
U251 CNS = system: U251 CNS
PC-3 prostate = system: PC-3 prostate
SK-MEL-5 melanoma = system: SK-MEL-5 melanoma
LOX IMVI melanoma = system: LOX IMVI melanoma
SK-MEL-2 melanoma = system: SK-MEL-2 melanoma
EKVX NSCLC = system: EKVX NSCLC
SN12C renal = system: SN12C renal
UO-31 renal = system: UO-31 renal
TK-10 renal = system: TK-10 renal
ACHN renal = system: ACHN renal
CAKI-1 renal = system: CAKI-1 renal
A498 renal = system: A498 renal
CCRF-CEM leukemia = system: CCRF-CEM leukemia
MOLT-4 leukemia = system: MOLT-4 leukemia
SK-MEL-28 melanoma = system: SK-MEL-28 melanoma
UACC-62 melanoma = system: UACC-62 melanoma

Structure (SMILES)	growth (HCT-15 colon)	growth (HT29 colon)	growth (SNB-75 CNS)	growth (SNB-19 CNS)	growth (U251 CNS)	growth (PC-3 prostate)	growth (SK-MEL-5 melanoma)	growth (LOX IMVI melanoma)	growth (SK-MEL-2 melanoma)	growth (EKVX NSCLC)	growth (SN12C renal)	growth (UO-31 renal)	growth (TK-10 renal)	growth (ACHN renal)	growth (CAKI-1 renal)	growth (A498 renal)	growth (CCRF-CEM leukemia)	growth (MOLT-4 leukemia)	growth (SK-MEL-28 melanoma)	growth (UACC-62 melanoma)
N#CCCCCCn1c2ccccc2c2c3[nH]c(=O)[nH]c(=O)c3c3c4ccccc4n(CCCCCC#N)c3c21	86.6%	27%	26.3%	55.6%	28.9%	64.3%	28.6%	31.9%	78.5%	80.7%	26.2%	61.1%	65.6%	54%	93.2%	54.5%	74.5%	69.5%		
NCCn1cc(-c2nc(-c3c[nH]c4ncccc34)cs2)c2cc(F)ccc21	58.9%	67.2%	64.2%	86.1%	84.1%	58.5%	80%	81.7%	94.7%	48.6%	79%	53.3%	142%	76.4%		91.4%	49%	57%	101%	
COc1cccc(-c2nn(-c3ccccc3)cc2-c2ccnc(NCCCO)c2)c1	26.3%	7.65% (active)	23.4%	36.3%	21%	46.4%	29.8%	33.6%	-0.25% (active)	67.6%	34.3%	48.9%	63.1%	55.6%	43%	15.1%	11.8%			
Cc1cc(N2CCCC2)nc(N(CCNc2ccnc3cc(Cl)ccc23)Cc2ccco2)n1	18.3%	5.58% (active)	68.8%	29.4%	46.5%	0.723% (active)	-93% (active)	4.43% (active)	77.1%	36.1%	28.8%	10.8%	63.8%	39.6%		26.9%	11%	-9.45% (active)	31%	
COc1cccc(-c2nn(-c3ccccc3)cc2-c2ccnc(NCCNS(=O)(=O)c3ccc(Cl)cc3)c2)c1	24.1%	11.6%	66.2%	46%	31.2%	10.6%	-13.7% (active)	24.5%	13.4%	32.1%	33.9%	15.8%	41.5%	26.6%	32.2%	45.9%	15.3%	1.18% (active)		
CCCCC[C@H]1CC=C2C(=O)C=C[C@@H]2CC=CCCCC(=O)O[C@@H](CCCCC)CC=C2C(=O)C=C[C@@H]2CC=CCCCC(=O)O[C@@H](CCCCC)CC=C2C(=O)C=C[C@@H]2CC=CCCCC(=O)O1	7.88% [8.75 µM] (active)	-12.4% [8.75 µM] (active)	48.7% [8.75 µM]	9.32% [8.75 µM] (active)	-49.4% [8.75 µM] (active)	-15.7% [8.75 µM] (active)	-76.7% [8.75 µM] (active)	-87.5% [8.75 µM] (active)	-38.4% [8.75 µM] (active)	22.4% [8.75 µM]	-10.5% [8.75 µM] (active)	-96.7% [8.75 µM] (active)	31.6% [8.75 µM]	-11.6% [8.75 µM] (active)		-13.8% [8.75 µM] (active)	7.92% [8.75 µM] (active)	3.57% [8.75 µM] (active)	-48.7% [8.75 µM] (active)	
O=S(=O)(NCCNc1cc(-c2cn(-c3ccccc3)nc2-c2cccc(O)c2)ccn1)c1ccc(F)cc1	6.55% (active)	1.75% (active)	45.6%	46.5%	17.4%	15.1%	-12% (active)	27.7%	22.2%	56.1%	44.2%	20.1%	46.2%	27.3%	37.1%	36.2%	5.95% (active)	4.37% (active)		
COc1cccc(-c2nn(-c3ccccc3)cc2-c2ccnc(NCCCNS(=O)(=O)c3ccc(Cl)cc3)c2)c1	34.4%	11.3%	71.2%	52.1%	35.5%	25.1%	30.8%	52.3%	47.1%	64%	49.3%	22%	52.3%	38.6%	49.1%	42.3%	21.4%	14.8%		
Cc1cc(N2CCN(C)CC2)nc(N(CCNc2ccnc3cc(Cl)ccc23)Cc2ccco2)n1	18.1%	5.75% (active)	66.3%	36.8%	39.3%	34.8%	-82% (active)	-5.64% (active)	55.8%	57.2%	58.3%	54.8%	105%	54.5%		73.4%	14.1%	28.8%	-72.3% (active)	
COc1cccc(-c2nn(-c3ccccc3)cc2-c2ccnc(NCCNS(=O)(=O)c3cccc(F)c3)c2)c1	24.3%	16.9%	70.6%	37.2%	27%	19.1%	26.7%	38.3%	16.2%	44.6%	33.8%	15.7%	36.7%	21.7%	35.9%	47.7%	12.3%	4.55% (active)		
COc1ccc(C2NC(=O)Nc3ccccc32)c(OC)c1 (stereo unspecified)	100%	108%	68.7%	99.1%	99.7%	82.2%	96%	103%	102%	97%	95.3%	78.3%	95.5%	99.4%	93%	105%	101%	95.5%		
COc1ccc(-c2cc(=O)oc3ccc(Cl)cc23)cc1F	11.7%	-5.75% (active)	46%	23.5%	4.46% (active)	11%		21.9%	36.3%	38.3%	30.6%	48.4%	62.9%	34.8%	27%	2.69% (active)	11.8%	7.8% (active)	59.5%	30.1%

— PubChem BioAssay (NCI)
